Laboratory results as given in PubChem BioAssay AID588727 (Southern Research Specialized Biocontainment Screening …, 2011).
The whole screen tested about 350,000 compounds, of which about 450 (0.13%) were called active. Only a sample is shown. Measured potencies and affinities stand elsewhere. Values without a mark were called inactive. How the calls were made is not given here.

experiment: inhibitors of VEEV TC-83 cytopathic effect, confirmation, Vero cells (AID 588727); details: VEEV TC-83 cytopathic effect inhibition, at 20 µM; hits give high values unless noted

| Compound | inhibition |
| --- | --- |
| CC(=O)Nc1ccc(C(=O)OCC(=O)c2cccc([N+](=O)[O-])c2)cc1 | 0.91% |
| O=C(C[n+]1cccc(NC(=O)c2ccccc2)c1)c1cccc([N+](=O)[O-])c1 | inactive |
| CCOC(=O)C1=C(COC(=O)c2cccc(NC(C)=O)c2)NC(=O)NC1C (stereo not drawn) | 1.96% |
| CCOC(=O)Cn1c(S(=O)(=O)Cc2ccc(F)cc2)nc(-c2ccccc2)c1-c1ccccc1 | 5.03% |
| C#CCn1c(S(=O)(=O)Cc2ccc(OC)cc2)nc(-c2ccccc2)c1-c1ccccc1 | 0.79% |
| CCOC(=O)Cn1c(S(=O)(=O)Cc2cccc(F)c2)nc(-c2ccccc2)c1-c1ccccc1 | 3.2% |
| C#CCn1c(S(=O)(=O)Cc2ccccc2Cl)nc(-c2ccccc2)c1-c1ccccc1 | 1.45% |
| COC(=O)c1ccccc1-c1ccc(/C=N/Nc2nc(N3CCCC3)nc(N3CCCC3)n2)o1 | 9.1% |
| COc1ccc(S(=O)(=O)N2CCCc3ccccc32)cc1OC | inactive |
| Cc1c(OCC(=O)N(C)C)ccc2c(-c3ccccc3)cc(=O)oc12 | 2.42% |
| Cn1cccc1C(=O)NC(=O)COC(=O)c1ccc(S(C)(=O)=O)cc1 | 1.82% |
| CCOC(=O)c1cc(-c2ccccc2)sc1NC(=O)C(C)(C)C | 0.72% |
| O=C(Nc1sc(-c2ccccc2)cc1C(=O)O)c1ccccc1 | inactive |
| COC(=O)C1=C(CSCc2ccccc2)NC(=O)NC1c1cc(C)ccc1C (stereo not drawn) | 1.95% |
| CNC(=S)Nc1ccc(-c2nc3ccc(C)cc3s2)cc1 | 5.72% |
| CCC(C)(C)NC(=S)Nc1ccc(-c2nc3ccc(C)cc3s2)cc1 | 1.78% |
| CCOC(=O)c1c(C)oc(NC(=O)CCl)c1C(=O)OCC | 1.19% |
| Cc1cc(C(=O)Nc2c(C)nn(Cc3ccccc3Cl)c2C)no1 | 1.51% |
| Cc1nn(Cc2ccc(Cl)cc2)c(C)c1NC(=O)c1cc(C(C)C)on1 | 0.91% |
| CNC(=O)c1cc(S(=O)(=O)Nc2ccc3c(c2)OCCO3)ccc1C | 0.34% |
| C#CCOCCOCCOCCNc1nc(OC)nc(N2CCN(C(=O)[C@H](CCC(=O)O)n3cc(C(N)CO)nn3)CC2)n1 (stereo partly drawn) | 1.77% |
| CN1CCN(CC(=O)Nc2cc(N3CCOCC3)ccc2[N+](=O)[O-])CC1 | 0.32% |

| Compound | inhibition |
| --- | --- |
| Cc1c(CCO)c(=O)[nH]n1S(=O)(=O)c1ccc(F)cc1 | inactive |
| Cc1c(CCO)c(=O)[nH]n1C(=O)c1ccc(F)cc1 | 0.71% |
| CN1C(=O)C2(NCCc3c2[nH]c2ccccc32)c2ccccc21 (stereo not drawn) | 1.48% |
| CC1=CC(C)(C)N2C(=O)C3(NCCc4c3[nH]c3ccccc43)c3cccc1c32 (stereo not drawn) | 0.24% |
| Cc1nn(C)c(C(=O)Nc2ccn(C34CC5CC(CC(C5)C3)C4)n2)c1[N+](=O)[O-] | 0.3% |
| CCn1cc([N+](=O)[O-])c(C(=O)Nc2ccn(C34CC5CC(CC(C5)C3)C4)n2)n1 | 0.69% |
| Cn1ncc([N+](=O)[O-])c1C(=O)Nc1ccc(C2CCCCC2)cc1 | 2.86% |
| Cn1cc([N+](=O)[O-])c(C(=O)Nc2ccc(C(=O)N3CCCCC3)cc2)n1 | 10.8% |
| CCOc1ccc(S(=O)(=O)N2CCCCC2)cc1NC(=O)C1=COCCO1 | 10.1% |
| O=C1NC2=C(C(=O)CCC2)C(c2ccc([N+](=O)[O-])cc2)N1 (stereo not drawn) | inactive |
| COc1ccc(N2CCN(C(=O)c3cccc(S(=O)(=O)N4CCc5ccccc54)c3)CC2)cc1 | 4.71% |
| COc1ccccc1N1CCN(C(=O)c2cccc(S(=O)(=O)N3c4ccccc4CC3C)c2)CC1 (stereo not drawn) | 5.41% |
| NS(=O)(=O)c1ccc(CNC(=O)c2cccc(S(=O)(=O)N3CCc4ccccc43)c2)cc1 | 2.16% |
| CC(=O)N1CCN(C(=O)c2cccc(S(=O)(=O)N3c4ccccc4CC3C)c2)CC1 (stereo not drawn) | inactive |
| O=C(c1cccc(S(=O)(=O)N2CCc3ccccc32)c1)N1CCOCC1 | 1.59% |
| CN(CC(=O)Nc1ccccc1Br)C(=O)c1cccc(S(=O)(=O)N2CCc3ccccc32)c1 | 7.03% |
| COc1cc2c(cc1OC)CN(C(=O)c1cccc(S(=O)(=O)N(C)C)c1)CC2 | 1.42% |
| O=C(c1cccc(S(=O)(=O)N2CCc3ccccc32)c1)N1CCc2ccccc2C1 | 6.28% |
| CC(C)OC(=O)CSc1nnc(CNc2ccc(Cl)cc2)n1Cc1ccccc1 | inactive |
| Cc1cc(/N=C/C=C2/N(C)c3ccccc3C2(C)C)n(CCC#N)n1 | 1.39% |
| CC(=O)Nc1c2c(nn1-c1cccc(Cl)c1)CS(=O)(=O)C2 | inactive |
| O=C(COC(=O)/C=C/c1ccc(F)cc1)NC1CCCC1 | 2.24% |

| Compound | inhibition |
| --- | --- |
| Cn1nnnc1Sc1ncnc2scc(-c3ccc(C(F)(F)F)cc3)c12 | inactive |
| CCCCCC1CC(CC(=O)Nc2ccc([N+](=O)[O-])cc2)OC1=O (stereo not drawn) | inactive |
| NC(=NC1CCCCC1)c1ccc(Cl)cc1 | 0.26% |
| CCCCn1c(=O)[nH]c(=O)c2c1nc(CN(C)Cc1cccc(OC)c1OC)n2CCC | 6.28% |
| CCCCCC(=O)N1C[C@@H](n2cc(COC(=O)c3ccccc3)nn2)[C@H](O)C[C@@H]1c1ccc(OC)cc1 | 0.24% |
| Cc1cccc(-n2ncc3c(N4CC(C)CC(C)C4)ncnc32)c1 (stereo not drawn) | 1.8% |
| Cc1cccc(C(=O)NCCNC(=O)c2cccc(C)c2)c1 | inactive |
| CNC(=O)C1=C(C)Nc2nc3ccccc3n2C1c1ccc(F)cc1 (stereo not drawn) | 0.17% |
| O=C(CC(=O)c1cccc([N+](=O)[O-])c1)Nc1ccccc1Cl | inactive |
| Cc1ccc(S(=O)(=O)N2C[C@@H](C)[C@]3(C2)[C@H](O)[C@H](OC(=O)NCc2ccccc2)C[C@H]2C(=O)N(c4ccccc4)C(=O)[C@H]23)cc1 | 5.33% |
| Cc1ccc(S(=O)(=O)N2C[C@@H](C)[C@]3(C2)[C@H](O)[C@H](OC(=O)NC2CC2)C[C@H]2C(=O)N(c4ccccc4)C(=O)[C@H]23)cc1 | 11.5% |
| COCCNC(=O)CN(c1ccc(OC)c(OC)c1)S(=O)(=O)c1ccc(C)cc1 | 1.04% |
| COC(=O)c1ccc(-n2c(C)cc(C(=O)COC(=O)CNS(=O)(=O)c3ccc(C)cc3)c2C)cc1 | 0.63% |
| CCC(CC)c1nnc(NC(=O)c2c(C)nn(Cc3ccccc3Cl)c2C)s1 | 7.55% |
| CC(=O)Nc1ccc(NC(=O)c2c(C)nn(Cc3ccccc3Cl)c2C)cc1 | inactive |
| CC1CC(=O)N(C)c2cc([N+](=O)[O-])ccc2N1 (stereo not drawn) | 1.14% |
| COC(=O)c1cccc(NC(=S)N2CCOCC2)c1 | 0.95% |
| CCCCCC(=O)N1C[C@@H](n2cc(COC(=O)c3ccccc3)nn2)[C@H](O)C[C@@H]1c1ccccc1 | inactive |
| c1ccc(-c2nc3c([nH]2)CCc2nonc2-3)cc1 | 2.3% |
| COn1c(-c2ccccc2)nc2c1CCc1c-2no[n+]1[O-] | 5.93% |
| Cc1ccccc1CC(=O)c1ccc(O)c(C)c1O | 5.23% |
| CCc1ccc(NC(=O)CS(=O)CC(=O)Nc2ccc(-n3cnnn3)c(C)c2)cc1 (stereo not drawn) | 2.1% |

| Compound | inhibition |
| --- | --- |
| CCNc1oc(/C=C/c2ccc(OCC)cc2)nc1C#N | 6.65% |
| CCOc1ccc(/C=C/c2nc(C#N)c(NCCCOC)o2)cc1 | 6.2% |
| CC1=C(C(=O)Nc2ccccn2)C(c2ccc(Br)cc2)NC(=S)N1 (stereo not drawn) | 2.92% |
| O=C(O)c1cc([N+](=O)[O-])ccc1Nc1ccccc1 | 0.6% |
| O=C(O)c1ccccc1Nc1ccc([N+](=O)[O-])cc1C(=O)O | inactive |
| O=C(Nc1cccnc1)c1cccnc1Cl | 0.62% |
| CCCCOc1ccc(C(=O)Nc2ccc(N3CCN(C(C)=O)CC3)cc2)cc1 | 3.29% |
| CCOc1ccc(C(=O)Nc2ccc(N3CCN(C)CC3)cc2)cc1 | 2.08% |
| CCc1ccc(NC(=O)CC2C(=O)N(c3cccc(OC)c3)C(=O)N2CCOC)cc1 (stereo not drawn) | 1.82% |
| Cc1cc(NC(=O)C(C)SCC(=O)OCC(=O)N(Cc2ccccc2)C(C)(C)C)no1 (stereo not drawn) | 1.5% |
| Cc1cccc(N(Cc2ccccc2)C(=O)CSC(C)C(=O)Nc2cc(C)on2)c1 (stereo not drawn) | 7.94% |
| CCOC(=O)Cn1cc(C(=O)C2CC2)c2ccccc21 | 1.2% |
| O=c1c2cc([N+](=O)[O-])ccc2nc(CN2CCN(c3ccccn3)CC2)n1-c1ccccc1F | 1.21% |
| COc1cccc(-n2c(CN3CCOCC3)nc3ccc([N+](=O)[O-])cc3c2=O)c1 | 7.79% |
| CCC(CC)N1CCN(Cc2nc3ccc([N+](=O)[O-])cc3c(=O)n2-c2ccccc2F)CC1 | 22.2% |
| COc1cccc(-n2c(CN3CCN(c4ccccc4)CC3)nc3ccc([N+](=O)[O-])cc3c2=O)c1 | 2.74% |
| COc1cc(NC(=O)c2sc3ncn(CC(=O)N4CCCCC4C)c(=O)c3c2C)cc(OC)c1OC (stereo not drawn) | 11.6% |
| Cc1ccc(CN2CC(C(=O)NNC(=O)c3ccc(F)cc3)CC2=O)cc1 (stereo not drawn) | inactive |
| COCCCNC(=O)c1cc(-c2cccnc2)nc2ccccc12 | inactive |
| COCCNC(=O)COC(=O)c1cc(-c2ccc(OC)cc2)nc2ccccc12 | 0.73% |
| Cc1cccc2cc(CN(CCN(C)C)C(=S)NCc3ccco3)c(=O)[nH]c12 | 6.74% |
| CN(C)CCN(Cc1cc2cc3c(cc2nc1Cl)OCO3)C(=O)c1ccco1 | 1.49% |
